In PubChem BioAssay:
Calls of active or inactive are those of the source.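 Rule for the calls, unless noted: active = calcium signal rise above buffer-control mean plus 5 SD in both duplicates, and also a hit in the primary screen; inactive = the rest.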

What follows are molecules tested against Short transient receptor potential channel 6 (Mus musculus) (UniProt Q61143) (assay: positive modulators of mouse TRPC6 channel – HEK293 cells, membrane potential dye, duplicate, selectivity assay for TRPC4 potentiator project, confirmation (AID 434952;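 active = compound raising the membrane signal above positive-control mean plus 3 SD in both repeats, and a primary screen hit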)). Details: HEK293 TRPC6, membrane potential dye fluorescence, at 10 µM, maximal acetylcholine added after compound; active compounds read high.
Chain of Short transient receptor potential channel 6 (Mus musculus) (Q61143 whole entry, looked up): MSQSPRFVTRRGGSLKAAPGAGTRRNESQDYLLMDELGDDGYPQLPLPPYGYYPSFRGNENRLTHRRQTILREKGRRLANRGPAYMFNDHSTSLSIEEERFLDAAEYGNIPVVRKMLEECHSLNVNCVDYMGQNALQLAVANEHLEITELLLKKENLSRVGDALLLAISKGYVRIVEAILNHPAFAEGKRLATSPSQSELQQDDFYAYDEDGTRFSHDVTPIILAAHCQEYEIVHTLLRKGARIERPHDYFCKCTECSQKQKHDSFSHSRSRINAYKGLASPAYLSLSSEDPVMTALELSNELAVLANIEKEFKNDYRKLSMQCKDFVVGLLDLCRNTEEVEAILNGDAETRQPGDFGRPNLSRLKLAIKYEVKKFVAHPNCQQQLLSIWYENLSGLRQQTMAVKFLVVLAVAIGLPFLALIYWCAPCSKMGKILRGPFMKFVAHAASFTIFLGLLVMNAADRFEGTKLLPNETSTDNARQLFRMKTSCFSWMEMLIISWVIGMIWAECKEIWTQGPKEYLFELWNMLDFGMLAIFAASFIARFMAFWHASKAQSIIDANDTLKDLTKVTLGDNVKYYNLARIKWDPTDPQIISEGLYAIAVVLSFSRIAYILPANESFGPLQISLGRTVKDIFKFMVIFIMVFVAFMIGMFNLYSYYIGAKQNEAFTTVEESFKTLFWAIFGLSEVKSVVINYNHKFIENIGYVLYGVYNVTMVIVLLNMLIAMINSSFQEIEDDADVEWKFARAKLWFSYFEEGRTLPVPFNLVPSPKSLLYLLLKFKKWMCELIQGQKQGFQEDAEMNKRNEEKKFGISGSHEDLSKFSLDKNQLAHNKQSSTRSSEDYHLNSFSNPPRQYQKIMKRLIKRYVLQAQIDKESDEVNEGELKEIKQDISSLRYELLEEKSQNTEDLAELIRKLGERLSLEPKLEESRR

Row | Structure (SMILES) | outcome
1 | c1ccc(Nc2nc(Nc3ccccc3)nc(N3CCNCC3)n2)cc1 | inactive
2 | CN(C)C(CNc1ncnc2sc3c(c12)CCCC3)c1ccco1 (stereo not given) | inactive
3 | CC(=O)Nc1ccc(CN2CCCC(C(=O)c3cccc(C(F)(F)F)c3)C2)cc1 (stereo not given) | inactive
4 | NCCCn1c(C(=O)c2cc(Cl)c(N)c(Cl)c2)c2ccccc2[n+]1[O-] | inactive
5 | CCN1CCN(c2c(Cl)cccc2NC(=O)c2ccc3nsnc3c2)CC1 | inactive
6 | COc1ccc(-c2cc(C(=O)NCC(c3ccccc3)N(C)C)c3ccccc3n2)cc1OC (stereo not given) | inactive
7 | O=C(c1sc2ccccc2c1Cl)N(Cc1cccs1)C1CCS(=O)(=O)C1 (stereo not given) | inactive
8 | O=S(=O)(c1ccccc1)c1nnn2c1nc(NC1CCN(Cc3ccccc3)CC1)c1cc(Cl)ccc12 | inactive
9 | CCCc1c(O)nc(SCCN(CCC)CCC)[nH]c1=O | inactive
10 | O=C(CCc1ccccc1)NNC(=S)NC(=O)c1ccc(Cl)cc1 | inactive
11 | CCCCN(C)CCCNC(=O)CN1N=C(c2ccc(Cl)cc2)CCC1=O | inactive
12 | CC1(C)CC(=O)c2cc(C(=O)NCc3ccco3)c(=O)n(-c3ccc(Cl)cc3)c2C1 | inactive
13 | CCOC(=O)C1CCCN(C(c2ccccn2)c2c(C)[nH]c3ccccc23)C1 (stereo not given) | inactive
14 | O=C(Nc1nnc(-c2ccccc2Cl)o1)c1nc2ccccc2s1 | inactive
15 | CCCCC(c1nnnn1CC1CCCO1)N1CCN(c2nc3ccccc3s2)CC1 (stereo not given) | inactive
16 | c1ccc2c(c1)CCN(c1ncnc3c1[nH]c1ccccc13)C2 | inactive
17 | COc1ccc(C(CNCC(=O)Nc2ccccc2F)N(C)C)cc1 (stereo not given) | inactive
18 | O=S(=O)(c1ccc(Cl)cc1)N1CCN2CCCC2C1 (stereo not given) | inactive
19 | COc1cc(OC)c(CN2CCC(Cc3ccccc3)CC2)cc1Br | inactive
20 | CCOC(=O)C1(CCOc2ccccc2)CCN(Cc2ccc(NC(C)=O)cc2)CC1 | inactive
21 | O=C(C1CCCN(Cc2ccccc2)C1)N1CCc2ccccc2C1 (stereo not given) | inactive
22 | Cc1csc2c(N3CCN(C(=S)Nc4ccc(F)cc4F)CC3)ncnc12 | inactive
23 | Cc1ccc(C2(O)CN(c3ccccc3C)C3=[N+]2CCS3)cc1 (stereo not given) | inactive
24 | CCn1cc(CN2CCCC(C(=O)Nc3ccc(-c4nc5ccccc5[nH]4)cc3)C2)c(C)n1 (stereo not given) | inactive
25 | CN(C)C(CNC(=S)Nc1cccc(Cl)c1)c1cccnc1 (stereo not given) | inactive

These molecules were tested against Short transient receptor potential channel 4 (Mus musculus) (UniProt Q9QUQ5) (assay: calcium flux activators in TRPC4/5HT1a cells, counter-screen for TRPC4 activator project, cell-based, second counter screen, HEK293 TRPC4/5HT1a, Fluo-4 (AID 434977;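 for activation: plate controls were assay buffer for no effect and maximal serotonin response for full effect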)). Details: Fluo-4 calcium flux, at 10 µM; active compounds read high.

Row | Structure (SMILES) | activation | outcome
26 | O=C1/C(=C\c2cc(Cl)c(O)c(Cl)c2)SC(=S)N1Cc1ccccc1 | 105% (active) | 
27 | COc1ccc(C(=O)NC(=S)NNC(=O)c2c(-c3ccccc3)noc2C)cc1 | 105% (active) | 
28 | O=C(c1sc2ccccc2c1Cl)N(Cc1ccco1)C1CCS(=O)(=O)C1 (stereo not given) |  | inactive
29 | Cc1cc(-c2ccc(C)c(S(=O)(=O)NCCCN(Cc3ccccc3)C(C)C)c2)on1 | 56.3% (active) | 
30 | CCc1nc(NCCc2ccccn2)c2nnn(Cc3ccccc3F)c2n1 | 36.2% (active) | 
31 | CN(C)CCCN(C(=O)c1ccc(S(=O)(=O)N2CCCc3ccccc32)cc1)c1nc2ccc(F)cc2s1 |  | inactive
32 | CSCCC(NS(=O)(=O)c1ccc2c(c1)c(=O)n(C)c(=O)n2C)C(=O)NC1CCN(Cc2ccccc2)CC1 (stereo not given) | 8.04% (active) | 
33 | CCC1(c2ccc(F)cc2)NC(=O)N(CC(=O)c2cc(C)n(C3CC3)c2C)C1=O (stereo not given) | 27% (active) | 
34 | CN(C)CCCN(C(=O)c1ccc(C(=O)c2ccccc2)cc1)c1nc2ccc(F)cc2s1 |  | inactive
35 | Cc1ccc(-n2cc(CNCC3CC(=O)N(C4CC4)C3)c(-c3cccc(C)c3)n2)cc1 (stereo not given) |  | inactive
36 | CC1CCCN(CCCNC(=O)c2ccc3c(c2)N(Cc2ccccc2F)C(=O)c2ccccc2S3(=O)=O)C1 (stereo not given) | 24.4% (active) | 
37 | Cc1nc(/N=C(\N)NC(=O)NC2CCCCC2)nc2ccccc12 | 36.2% (active) | 
38 | COc1ccc(C(CNC(=O)c2cccc(NS(=O)(=O)c3ccc(C)c(F)c3)c2)N(C)C)cc1 (stereo not given) |  | inactive
39 | CCN1CCN(c2ccc(S(=O)(=O)N3CCCCC3)cc2NC(=O)COc2ccccc2)CC1 | 16.8% (active) | 
40 | CCCN(CCC)CCCNC(=O)C1CCN(S(=O)(=O)c2cccc3nsnc23)CC1 | 54.7% (active) | 
41 | c1ccc(Nc2nc(Nc3ccccc3)nc(N3CCNCC3)n2)cc1 | 56.1% (active) | 
42 | CN(C)C(CNc1ncnc2sc3c(c12)CCCC3)c1ccco1 (stereo not given) |  | inactive
43 | CC(=O)Nc1ccc(CN2CCCC(C(=O)c3cccc(C(F)(F)F)c3)C2)cc1 (stereo not given) |  | inactive
44 | NCCCn1c(C(=O)c2cc(Cl)c(N)c(Cl)c2)c2ccccc2[n+]1[O-] | 67.1% (active) | 
45 | CCN1CCN(c2c(Cl)cccc2NC(=O)c2ccc3nsnc3c2)CC1 |  | inactive

Row | Structure (SMILES) | activation | outcome
46 | COc1ccc(-c2cc(C(=O)NCC(c3ccccc3)N(C)C)c3ccccc3n2)cc1OC (stereo not given) |  | inactive
47 | O=C(c1sc2ccccc2c1Cl)N(Cc1cccs1)C1CCS(=O)(=O)C1 (stereo not given) | 12% (active) | 
48 | O=S(=O)(c1ccccc1)c1nnn2c1nc(NC1CCN(Cc3ccccc3)CC1)c1cc(Cl)ccc12 |  | inactive
49 | CCCc1c(O)nc(SCCN(CCC)CCC)[nH]c1=O | 12.4% (active) | 
50 | O=C(CCc1ccccc1)NNC(=S)NC(=O)c1ccc(Cl)cc1 | 66.8% (active) | 
51 | CCCCN(C)CCCNC(=O)CN1N=C(c2ccc(Cl)cc2)CCC1=O | 16.6% (active) | 
52 | CC1(C)CC(=O)c2cc(C(=O)NCc3ccco3)c(=O)n(-c3ccc(Cl)cc3)c2C1 |  | inactive
53 | CCOC(=O)C1CCCN(C(c2ccccn2)c2c(C)[nH]c3ccccc23)C1 (stereo not given) | 34% (active) | 
54 | O=C(Nc1nnc(-c2ccccc2Cl)o1)c1nc2ccccc2s1 | 91.4% (active) | 
55 | CCCCC(c1nnnn1CC1CCCO1)N1CCN(c2nc3ccccc3s2)CC1 (stereo not given) | 12.7% (active) | 
56 | c1ccc2c(c1)CCN(c1ncnc3c1[nH]c1ccccc13)C2 |  | inactive
57 | COc1ccc(C(CNCC(=O)Nc2ccccc2F)N(C)C)cc1 (stereo not given) |  | inactive
58 | O=S(=O)(c1ccc(Cl)cc1)N1CCN2CCCC2C1 (stereo not given) | 18.1% (active) | 
59 | COc1cc(OC)c(CN2CCC(Cc3ccccc3)CC2)cc1Br | 44.9% (active) | 
60 | CCOC(=O)C1(CCOc2ccccc2)CCN(Cc2ccc(NC(C)=O)cc2)CC1 |  | inactive
61 | O=C(C1CCCN(Cc2ccccc2)C1)N1CCc2ccccc2C1 (stereo not given) | 40.5% (active) | 
62 | Cc1csc2c(N3CCN(C(=S)Nc4ccc(F)cc4F)CC3)ncnc12 | 40.5% (active) | 
63 | Cc1ccc(C2(O)CN(c3ccccc3C)C3=[N+]2CCS3)cc1 (stereo not given) |  | inactive
64 | CCn1cc(CN2CCCC(C(=O)Nc3ccc(-c4nc5ccccc5[nH]4)cc3)C2)c(C)n1 (stereo not given) | 35.7% (active) | 
65 | CN(C)C(CNC(=S)Nc1cccc(Cl)c1)c1cccnc1 (stereo not given) |  | inactive
